Results on seven molecules are retold here after PubChem BioAssay.

Active and inactive are the calls of the source.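 The calls were made as follows, unless noted: active = compounds that lower survival of HCT116 colon cancer cells in the luminescence readout, no numeric limit stated; inactive = the rest.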

Assay [1] can be described thus: Wnt pathway potentiators raising nuclear beta-catenin – imaging, WNT3A-conditioned medium, mouse C2C12, NPC library, primary screen (AID 1117326; in the data active = nuclear beta-catenin stimulation mostly above about 4.2%, no sharp cut-off; inactive = mostly below about 10%; also: reference of the scale not given here). Particulars: stronger effect = higher value.
Assay [2] can be described thus: stimulators of insulin release from INS-1E, primary screen, cell-based, 5 mM glucose, NPC library (AID 1117329;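 active = compound raises insulin release from rat beta cells at 5 mM glucose, no numeric limit stated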; also: reference of the scale not given here). Particulars: rat INS-1E insulin secretion, at 10 µM, stronger effect = higher value.
Assay [3] in a line: growth inhibition of GSK3B-pretreated HCT116 cells – cell-based, CellTiter-Glo, 0.2 to 20 µM (AID 1117336;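 active = compounds lowering colon cancer cell viability after pretreatment blocking the GSK3B kinase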). Particulars: HCT116 viability after GSK3B inhibitor, at 20 µM, stronger effect = higher value. In general terms: ATP-based viability assays read luminescence as a measure of living cells.
The nature of assay [4]: inhibition of endothelial tube formation, primary screen, imaging, VEGF stimulated, CD31 staining, tube area, NPC library (AID 1117340;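 active = compound that reduces growth-factor-driven endothelial tube area in a mixed cell culture, no cutoff stated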). Particulars: VEGF-stimulated ADSC/ECFC co-culture, at 10 µM, stronger effect = higher value.
Assay [5] can be described thus: GLP1 release stimulators, primary, NCI-H716, NPC library (AID 1117341;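 active = compound raises GLP1 secretion from the human gut endocrine cells, with no numeric limit stated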; also: reference of the scale not given here). Particulars: NCI-H716 cells, at 10 µM, stronger effect = higher value.
Assay [6] is described as follows: HCT116 colon cancer cell growth inhibition, primary screen, CellTiter-Glo luminescence, NPC library (AID 1117342). Particulars: at 20 µM (top of the series).
Assay [7] in a line: reduced SW480 viability measured with CellTiter-Glo, NPC library, primary (AID 1117343;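 active = compounds that lower viability of the colon cancer cells in the luminescence readout, with no numeric limit stated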). Particulars: CellTiter-Glo luminescence; at 20 µM (top of the series).
Assay [8] is described as follows: NPC library primary testing for decreased DLD-1 cell viability via CellTiter-Glo (AID 1117346;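 active = compounds that lower survival of DLD-1 colon cancer cells in the luminescence readout, no cutoff given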). Particulars: DLD-1 viability, CellTiter-Glo luminescence; at 20 µM (top of the series).

In the case of `CCN(CCO)CCn1c(Cc2ccccc2)nc2c1c(=O)n(C)c(=O)n2C`, the nuclear beta-catenin stimulation was -2% (inactive) in assay [1] (at 10 µM) and 0% in assay [1] (stimulation, at 2 µM). The insulin secretion stimulation in assay [2] is 3% (inactive). Besides, the viability decrease in assay [3] is -6% (inactive). The tube area decrease in assay [4] was 4.3% (inactive). For the same molecule, in assay [5], the GLP1 secretion stimulation is -5.3% (inactive). In addition, the inhibition of viability in assay [6] was 6.4% (inactive). For the same molecule, the viability decrease (inhibition) is 15.1% (inactive) in assay [7] and 4.2% (inactive) in assay [8].
For `Cc1ccc2c(c1)C1CN(C)CCC1N2` (stereo not drawn), the nuclear beta-catenin stimulation is -0.3% (inactive) in assay [1] (at 10 µM) and 0.7% in assay [1] (stimulation, at 2 µM). Besides, in assay [2], the insulin secretion stimulation is -0.9% (inactive). The viability decrease in assay [3] was 1.05% (inactive). Also, in assay [4], the tube area decrease was -17.5% (inactive). In addition, the GLP1 secretion stimulation in assay [5] was 6.1% (inactive). In assay [6], the inhibition of viability was 5.2% (inactive). Further, the results for the viability decrease (inhibition) in assay [7] and in assay [8] were 22.4% (inactive) and 0.7% (inactive), respectively.
As to `CCCCCCCCCCCCNCCNCCNCC(=O)O`, the nuclear beta-catenin stimulation in assay [1] (at 10 µM) is 92.8% (active); in assay [1] (stimulation, at 2 µM), 1.1%. Besides, the insulin secretion stimulation in assay [2] is -0.3% (inactive). Further, the viability decrease in assay [3] is 98.8% (active). Moreover, the tube area decrease in assay [4] is 74.7% (active). Further, the GLP1 secretion stimulation in assay [5] is 2.6% (inactive). Further, the inhibition of viability in assay [6] is 99.3% (active). In addition, the viability decrease (inhibition) is 100% (active) in assay [7] and 101% (active) in assay [8].
Take `C[C@]12C=CC(=O)C=C1CC[C@@H]1[C@@H]2CC[C@@]2(C)[C@H]1CC[C@]2(C)O`: the nuclear beta-catenin stimulation is 6.6% (inactive) in assay [1] (at 10 µM) and 2.4% in assay [1] (stimulation, at 2 µM). The insulin secretion stimulation in assay [2] was 1.5% (inactive). Moreover, in assay [3], the viability decrease is 38.6% (inactive). Also, the tube area decrease in assay [4] is 31.2% (inactive). In assay [5], the GLP1 secretion stimulation is 4% (inactive). In assay [6], the inhibition of viability is 29.9% (inactive). Moreover, the values for the viability decrease (inhibition) in assay [7] and in assay [8] were 75.7% (active) and 17.9% (inactive), respectively.
On to `CN1C(=S)CN=C(c2ccccc2)c2cc(Cl)ccc21`, for which the nuclear beta-catenin stimulation is -0.4% (inactive) in assay [1] (at 10 µM) and 3.4% in assay [1] (stimulation, at 2 µM). For the same molecule, the insulin secretion stimulation in assay [2] was 1.75% (inactive). Further, the viability decrease in assay [3] was 65.8% (active). For the same molecule, in assay [4], the tube area decrease was 6.8% (inactive). Also, the GLP1 secretion stimulation in assay [5] is 1.6% (inactive). In addition, the inhibition of viability in assay [6] is 50.3% (active). In addition, the viability decrease (inhibition) in assay [7] was 77.5% (active); in assay [8] it was 32.7% (inactive).
Turning to `COCC(=O)N(c1c(C)cccc1C)C(C)C(=O)OC` (stereo not drawn), the nuclear beta-catenin stimulation in assay [1] (at 10 µM) is 0.1% (inactive); in assay [1] (stimulation, at 2 µM), 0.5%. Further, the insulin secretion stimulation in assay [2] is -1.7% (inactive). In assay [3], the viability decrease was -0.7% (inactive). Besides, the tube area decrease in assay [4] was -6.8% (inactive). Also, the GLP1 secretion stimulation in assay [5] was 1.9% (inactive). For the same molecule, in assay [6], the inhibition of viability was -27% (inactive). In addition, the viability decrease (inhibition) was 1.1% (inactive) in assay [7] and 8.85% (inactive) in assay [8].
As to `CCN(CC)C(=O)N[C@@H]1C=C2c3cccc4[nH]cc(c34)C[C@@H]2N(C)C1`, the nuclear beta-catenin stimulation in assay [1] (at 10 µM) was 0.6% (inactive); in assay [1] (stimulation, at 2 µM), -0.6%. Also, the insulin secretion stimulation in assay [2] was 2.6% (inactive). For the same molecule, the viability decrease in assay [3] is 8.2% (inactive). Further, the tube area decrease in assay [4] was -8.2% (inactive). Also, in assay [5], the GLP1 secretion stimulation was -1% (inactive). In addition, the inhibition of viability in assay [6] is 12.2% (inactive). For the same molecule, the viability decrease (inhibition) in assay [7] was -11.8% (inactive); in assay [8], -5.3% (inactive).
